The results in this text go back to PubChem BioAssay (NCATS).

Results filed as inconclusive are left out. Entries that show only a call come without a potency. Activity calls are given as the source filed them. Calls come from the whole dose curve.
Potency is the fitted concentration of half-maximal effect.

The target in this assay is Nucleoprotein (Lymphocytic choriomeningitis virus (strain Armstrong)) (UniProt P09992). Kind of assay: qHTS for Inhibitors of the Functional Ribonucleoprotein Complex (vRNP) of Lymphocytic Choriomeningitis Arenaviruses (LCMV): LCMV Primary Screen - GLuc reporter signal (AID 1347086). Note: nearly all actives have a fitted effect of over 70% in size. Conditions: LCMV minigenome vRNP cell assay, Gaussia luciferase reporter; series mostly up to 57.5 µM. (In qHTS, concentration-response curves come from the screen itself.)
Sequence of Nucleoprotein (Lymphocytic choriomeningitis virus (strain Armstrong)) (P09992 whole entry, looked up): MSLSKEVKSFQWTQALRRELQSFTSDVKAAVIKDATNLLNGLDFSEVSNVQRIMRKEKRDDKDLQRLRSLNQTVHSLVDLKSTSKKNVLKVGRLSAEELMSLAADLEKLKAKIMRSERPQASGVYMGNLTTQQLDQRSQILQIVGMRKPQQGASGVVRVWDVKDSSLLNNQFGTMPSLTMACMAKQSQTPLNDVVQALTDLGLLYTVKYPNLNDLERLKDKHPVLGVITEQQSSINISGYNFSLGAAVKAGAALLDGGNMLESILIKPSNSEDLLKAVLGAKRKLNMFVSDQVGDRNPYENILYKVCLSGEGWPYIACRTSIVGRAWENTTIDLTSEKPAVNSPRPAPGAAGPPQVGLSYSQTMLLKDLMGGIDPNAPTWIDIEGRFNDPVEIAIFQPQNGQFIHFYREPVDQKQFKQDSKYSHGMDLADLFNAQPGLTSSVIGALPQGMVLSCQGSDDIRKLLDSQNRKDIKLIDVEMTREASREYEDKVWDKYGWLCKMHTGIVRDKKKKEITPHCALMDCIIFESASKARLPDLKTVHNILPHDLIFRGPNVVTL
`OCc1ccc(Cl)cc1Cl`: the Potency entry is “inactive”.
The same measure for `CCOc1cc(OCC)c(C(=O)CCC(=O)O)cc1OCC`: “inactive”; for `C=CCN1CCc2nc(N)sc2CC1`: “inactive”; for `O=c1c(-c2ccc(O)cc2)coc2cc(O)cc(O)c12`: “inactive”.
Turning to `O=C(O)Cc1csc(-c2ccc(Cl)cc2)n1`, the Potency entry is “inactive”.
To `Clc1ccc2nsnc2c1NC1=NCCN1` belongs “inactive”; to `COc1ccc(C(=O)c2ccccc2)c(O)c1`, “inactive”; to `O=C(O)c1cc(=O)[nH]c(=O)[nH]1`, “inactive”.
As for `Cc1c(NC(C)C)c(=O)n(-c2ccccc2)n1C`, the Potency entry is “inactive”.
To `O=c1[nH]cnc2[nH]ncc12` belongs “inactive”.
With `CCOC(=O)C1=C[C@@H](OC(CC)CC)[C@H](NC(C)=O)[C@@H](N)C1`, the Potency result is “inactive”.
As for `O=C(O)Cn1c(=O)n(Cc2ccc(Br)cc2F)c(=O)c2ccc(Cl)cc21`, the Potency entry is “inactive”.
The same measure for `C[N+](C)(C)CCCCCC[N+](C)(C)C`: “inactive”; for `C#CCC(Cc1cnc2nc(N)nc(N)c2n1)c1ccc(C(=O)N[C@@H](CCC(=O)O)C(=O)O)cc1` (some centres undefined): 0.306 µM (active); for `O=C1OC(CN2CCOCC2)CN1/N=C/c1ccc([N+](=O)[O-])o1` (centres undefined): “inactive”.
To `Nc1ccc(S(=O)(=O)NC(=O)c2ccccc2)cc1` belongs “inactive”; to `Cc1ccc(C(=O)C(C)CN2CCCCC2)cc1` (centres undefined), “inactive”; to `COc1cc(C(=O)N2CCCCCCC2)cc(OC)c1OC`, “inactive”.
Consider `NCCc1ccn[nH]1`, for which the Potency result is “inactive”.
The same measure for `NC(=O)NS(=O)(=O)c1ccc(Cl)cc1`: “inactive”; for `Oc1ccccc1-c1nnco1`: “inactive”.
For the compound `O=C(OOC(=O)c1ccccc1)c1ccccc1`, the Potency entry was “inactive”.
As for `COc1ccc2c(c1)CCCC2=O`, the Potency entry was “inactive”.
On to `Nc1ccn(C[C@@H](CO)OCP(=O)(O)O)c(=O)n1`, for which the Potency result is “inactive”.
`CN[C@@H]1[C@@H](O)[C@@H](O[C@@H]2[C@H](O)[C@H](O[C@H]3OC(CN)=CC[C@H]3N)[C@@H](N)C[C@H]2N)OCC1(C)O` (some centres undefined): the Potency result was “inactive”.
With `CN1CCN(CC(=O)N2c3ccccc3C(=O)Nc3cccnc32)CC1`, the Potency result is “inactive”.
As for `Cc1cccc(C)c1NC(=O)CN1CCCCCC1`, the Potency result is “inactive”.
The same measure for `O=C(NCC1CCCCN1)c1cc(OCC(F)(F)F)ccc1OCC(F)(F)F` (centres undefined): “inactive”; for `CN[C@@H](C)Cc1ccccc1`: “inactive”; for `Nc1cc(=O)[nH]c(N)n1`: “inactive”.
For `CCN1CC(CCN2CCOCC2)C(c2ccccc2)(c2ccccc2)C1=O` (centres undefined), the Potency result is “inactive”.
Turning to `COc1cc(C=O)ccc1O`, the Potency result was “inactive”.
As to `O=C(COCCOCCOCC(=O)Nc1c(I)cc(I)c(C(=O)O)c1I)Nc1c(I)cc(I)c(C(=O)O)c1I`, the Potency entry was “inactive”.
In the case of `COC(=O)c1ccccc1C(=O)c1ccc(OCCN2CCCCC2)cc1`, the Potency result is “inactive”.
`O=C(O)Cc1cn(-c2ccccc2)nc1-c1ccc(Cl)cc1`: the Potency entry was “inactive”.
Turning to `NCCCCCC(=O)O`, the Potency result is “inactive”.
For `N#C[C@H]1C[C@H]2C[C@@H]2N1C(=O)[C@@H](N)C12CC3CC(CC(O)(C3)C1)C2`, the Potency entry was “inactive”.
On to `CCCCCCCCCCCCCCCCO`, for which the Potency entry was “inactive”.
The same measure for `CC(O)CN(CCN(CC(C)O)CC(C)O)CC(C)O` (centres undefined): “inactive”.
